Assay [1] in a line: qHTS Assay for Lipid Storage Modulators (AID 1519; calls by dose curve; on activity change, negative = inhibition: on the % scale 0 is the no-effect control and ±100 the full control effect). As to conditions: Drosophila S3 cells, BODIPY lipid droplet/cell ratio, laser cytometry, cells loaded with oleic acid. The essentials:
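Cells seeded at 5,000 per well were treated with compounds over a concentration series and loaded with oleic acid (400 uM, as added). Lipid droplet fluorescence (488 nm excitation, 500-530 nm channel) was read by laser-scanning cytometry and normalized to 20 uM Triacsin C.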

For assay [2], the target named is Ubiquitin carboxyl-terminal hydrolase 1 (Homo sapiens) (UniProt O94782). Nature of the assay: Inhibitors of USP1/UAF1: Pilot qHTS (AID 504865). Further: nearly all actives have a fitted effect of over 35% in size. Further: potency means the concentration at half of the fitted maximal effect.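 On activity change, negative = inhibition: rhodamine fluorescence freed from ubiquitin-rhodamine substrate followed over time; top concentration of the series differs between compounds; on the % scale 0 is the no-effect control and ±100 the full control effect.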 As to conditions: purified USP1/UAF1, Ub-rhodamine cleavage fluorescence; series mostly up to 114 µM. The essentials: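 USP1/UAF1 complex (1nM) preincubated with compound 15 min at room temperature, then Ub-Rho substrate (150nM final) added. Fluorescence read kinetically at 480/540 nm, 6 reads every 60 seconds. Buffer: 50mM HEPES pH 7.8, 0.5mM EDTA, 0.1 mg/ml BSA, 1mM TCEP, 0.01% Tween-20.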
Chain of Ubiquitin carboxyl-terminal hydrolase 1 (Homo sapiens) (O94782 whole entry, looked up): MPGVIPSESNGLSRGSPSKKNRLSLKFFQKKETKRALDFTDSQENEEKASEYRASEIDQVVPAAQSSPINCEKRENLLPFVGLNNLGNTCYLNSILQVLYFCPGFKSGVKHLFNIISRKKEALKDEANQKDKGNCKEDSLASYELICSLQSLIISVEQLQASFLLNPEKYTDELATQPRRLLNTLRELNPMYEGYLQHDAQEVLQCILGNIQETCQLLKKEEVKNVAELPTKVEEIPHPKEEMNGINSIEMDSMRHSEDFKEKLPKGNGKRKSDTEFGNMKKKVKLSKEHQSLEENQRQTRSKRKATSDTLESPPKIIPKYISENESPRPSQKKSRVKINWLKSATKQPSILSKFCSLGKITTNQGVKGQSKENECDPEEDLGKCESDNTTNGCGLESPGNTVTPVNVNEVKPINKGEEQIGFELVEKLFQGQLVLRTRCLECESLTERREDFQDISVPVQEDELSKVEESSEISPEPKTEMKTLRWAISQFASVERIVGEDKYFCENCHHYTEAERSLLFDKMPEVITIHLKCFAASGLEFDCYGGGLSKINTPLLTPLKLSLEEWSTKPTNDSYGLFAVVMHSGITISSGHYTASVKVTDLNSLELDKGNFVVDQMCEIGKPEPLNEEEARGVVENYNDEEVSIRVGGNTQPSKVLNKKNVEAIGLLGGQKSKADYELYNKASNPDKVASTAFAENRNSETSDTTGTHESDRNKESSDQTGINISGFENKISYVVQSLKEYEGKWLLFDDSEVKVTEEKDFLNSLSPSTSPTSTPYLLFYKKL

Assay [3] in a line: qHTS profiling for inhibitors of Plasmodium falciparum proliferation (AID 504749).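 Further: 0% = DMSO vehicle and full inhibition = artemisinin control; nearly all actives have a fitted effect of over 60% in size.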 As to conditions: P. falciparum in erythrocytes, SYBR Green DNA, 72 h. The gist of the method: (§1)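 SYBR Green fluorescence (ex 485 nm, em 535 nm) reports parasite DNA after 72 h compound exposure of infected red cells at 0.3% parasitemia, 2.5% hematocrit; signal normalized to 0.29 uM artemisinin and vehicle wells.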
For orientation: In qHTS, concentration-response curves come from the screen itself.

Assay [4] has as its system C2A. Described as above. The following applies: P. falciparum in erythrocytes, SYBR Green DNA, 72 h; series mostly up to 12.8 µM. The gist of the method:
as §1

The subject of assay [5] is CP185. The assay is described as above. The following applies: P. falciparum in erythrocytes, SYBR Green DNA, 72 h; series mostly up to 12.8 µM. The gist of the method:
as §1

The test system of assay [6] is CP201. The description is as above. The following applies: P. falciparum in erythrocytes, SYBR Green DNA, 72 h; series mostly up to 12.8 µM. The essentials: as §1
Assay [7] deals with CP211. The description is as above. The following applies: P. falciparum in erythrocytes, SYBR Green DNA, 72 h; series mostly up to 12.8 µM. The essentials:
as §1

For assay [8], the system named is CP238. The assay is described as above. As to conditions: P. falciparum in erythrocytes, SYBR Green DNA, 72 h; series mostly up to 12.8 µM. The gist of the method:
as §1

Assay [9] concerns CP262. The description is as above. The following applies: P. falciparum in erythrocytes, SYBR Green DNA, 72 h; series mostly up to 12.8 µM. The essentials:
as §1

Assay [10] has as its system CP268. The assay is described as above. The following applies: P. falciparum in erythrocytes, SYBR Green DNA, 72 h; series mostly up to 12.8 µM. The gist of the method:
as §1

The subject of assay [11] is CP269. The assay is described as above. As to conditions: P. falciparum in erythrocytes, SYBR Green DNA, 72 h; series mostly up to 12.8 µM. The essentials:
as §1

Assay [12] relates to CP305. Described as above. The following applies: P. falciparum in erythrocytes, SYBR Green DNA, 72 h; series mostly up to 12.8 µM. The essentials:
as §1

Assay [13] has as its system CP315. Described as above. As to conditions: P. falciparum in erythrocytes, SYBR Green DNA, 72 h; series mostly up to 12.8 µM. The essentials: as §1
The test system of assay [14] is CP325. The description is as above. The following applies: P. falciparum in erythrocytes, SYBR Green DNA, 72 h; series mostly up to 12.8 µM. The essentials: as §1
Assay [15] deals with CP329. Described as above. The following applies: P. falciparum in erythrocytes, SYBR Green DNA, 72 h; series mostly up to 12.8 µM. The gist of the method: as §1
The test system of assay [16] is FAB9. Described as above. The following applies: P. falciparum in erythrocytes, SYBR Green DNA, 72 h; series mostly up to 12.8 µM. The essentials:
as §1

The test system of assay [17] is JCK. The assay is described as above. As to conditions: P. falciparum in erythrocytes, SYBR Green DNA, 72 h; series mostly up to 12.8 µM. The gist of the method:
as §1

In assay [18] the test system is PC15. The assay is described as above. The following applies: P. falciparum in erythrocytes, SYBR Green DNA, 72 h; series mostly up to 12.8 µM. The gist of the method:
as §1

Assay [19] has as its system PC49. Described as above. The following applies: P. falciparum in erythrocytes, SYBR Green DNA, 72 h; series mostly up to 12.8 µM. The essentials:
as §1

Assay [20] in a line: Confirmation and Secondary Assay for Modulators of Hemoglobin Beta Chain Splicing at IVS2 705 locus (AID 930).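 Further: HeLa cells stably expressing the EGFP-705 splicing reporter; GFP fluorescence per well restored by corrected splicing of the IVS2-705 intron in EGFP; % of control where 0% means no effect.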 As to conditions: HeLa EGFP-705 splicing reporter, GFP fluorescence, 48 h; series mostly up to 46.1 µM. The gist of the method: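 HeLa EGFP-705 reporter; 500 cells/well, o/n 37C 5% CO2; cpd 2 d; 488 ex/500-520 em laser scan; total peak GFP intensity/well. Ref: 500 nM […] antisense PNA.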

[21] abbreviates: measured here: cell count channel max response.
[22] abbreviates: measured here: lipid channel max response.
[23] abbreviates: at 12.8 µM (top of the series), parasite line A.
Setting [24] is: at 12.8 µM (top of the series), parasite line B.

Records with an inconclusive call do not appear. Activity calls are given as the source filed them. Unless noted, the call rests on the fitted dose curve; in most records, active means well fitted curve in the direction sought with a large enough effect; inconclusive means small, poorly fitted or top-dose-only effect, or another doubt; inactive means no such curve, though single readings can be large; an effect the other way counts as inactive or inconclusive.

Take `C1CCC(C(C[C@@H]2CCCCN2)C2CCCCC2)CC1`: in [1] (at 25.7 µM (top of the series)), the activity change, negative = inhibition was -4.85% (inactive). Besides, the max response in assay [1] (setting [21]) is -11.9%; in [1] (setting [22]), -15.6%. For the same molecule, the Potency result in assay [2] was “inactive”.
Turning to `CCC(=O)[C@@]1(C)[C@H](C)C[C@@H]2[C@@H]3CCC4=CC(=O)C=C[C@@]4(C)[C@H]3[C@H](O)C[C@]21C`, in [1] (at 25.7 µM (top of the series)), the activity change, negative = inhibition is -1.25% (inactive). Besides, the max response is -14.6% in assay [1] (setting [21]) and -19.8% in assay [1] (setting [22]). Besides, the activity, negative = inhibition in assay [3] (setting [23]) is -6.51% (inactive); in [3] (setting [24]) it was 3.51% (inactive). Moreover, the Potency result in assay [4], in assay [5], in [6], in assay [7], in assay [8] and in assay [9] was “inactive” throughout. The Potency entry in [10], in assay [11], in assay [12], in [13], in assay [14] and in assay [15] was “inactive” in each case. Also, the Potency result in [16], in [17], in [18] and in [19] was “inactive” each time.
Turning to `C[C@@H](CN1c2ccccc2Sc2ccccc21)N(C)C`, the activity change, negative = inhibition in assay [1] (at 25.7 µM (top of the series)) is -3.2% (inactive). The max response in [1] (setting [21]) is -10.2%; in assay [1] (setting [22]), -13.4%. In addition, the Potency result in assay [2] is “inactive”.
Turning to `Nc1ncnc2c1nc(Br)n2[C@H]1O[C@H]2COP(=O)(O)O[C@H]2[C@@H]1O`, in [1] (at 57.5 µM (top of the series)), the activity change, negative = inhibition is -1.26% (inactive). In addition, the max response in assay [1] (setting [21]) came out at 2.68%; in assay [1] (setting [22]), 0.508%. Besides, the Potency entry in assay [2] was “inactive”.
Turning to `C=C(C)[C@H]1CC[C@]2(CO)CC[C@]3(C)[C@@H](CC[C@H]4[C@@]5(C)CC[C@@H](O)C(C)(C)[C@@H]5CC[C@@]43C)[C@H]12`, the activity change, negative = inhibition in assay [1] (at 25.7 µM (top of the series)) was -10.7% (inactive). Besides, the max response in assay [1] (setting [21]) was -12.9%; in assay [1] (setting [22]), -22.1%. In addition, in assay [2], the Potency result is “inactive”.
With `COc1ccc2c(c1)N(C[C@@H](C)CN(C)C)c1ccccc1S2`, the activity change, negative = inhibition in assay [1] (at 25.7 µM (top of the series)) was -4.01% (inactive). The max response in assay [1] (setting [21]) was -9.35%; in assay [1] (setting [22]) it was -12.9%. Besides, the activity, negative = inhibition was 2.81% (inactive) in assay [3] (setting [23]) and -1.87% (inactive) in assay [3] (setting [24]). Moreover, the Potency entry in assay [4], in assay [5], in assay [6], in [7], in assay [8] and in assay [9] was “inactive” in each case. Further, the Potency entry in assay [10], in [11], in [12], in [13], in assay [14] and in assay [15] was “inactive” in each case. Further, the Potency result in assay [16], in assay [17], in assay [18] and in assay [19] was “inactive” throughout.
As for `CCN(CC)CCOC(=O)[C@@H](c1ccccc1)C1CCCCC1`, in assay [1] (at 25.7 µM (top of the series)), the activity change, negative = inhibition is -5.77% (inactive). Besides, the max response is -11.7% in assay [1] (setting [21]) and -16.6% in assay [1] (setting [22]). In addition, in [2], the Potency entry is “inactive”.
Turning to `O=C(O)[C@@H]1[C@@H]2C[C@H]3c4[nH]c5ccccc5c4CCN3C[C@@H]2CC[C@@H]1O`, the activity change, negative = inhibition in [1] (at 25.7 µM (top of the series)) is 0.95% (inactive). Further, the max response in assay [1] (setting [21]) is -6.3%; in [1] (setting [22]), -6.11%. Also, in assay [2], the Potency is 28.2 µM (active). Besides, the Potency entry in assay [10], in [12], in assay [17] and in [19] was “inactive” throughout.
As for `O=C1OC(CO)C(O)C(O)C1O` (stereo not drawn), the Potency result in assay [20], in assay [2], in assay [4], in assay [5], in [6] and in [7] was “inactive” each time. The Potency result in assay [8], in [9], in [10], in assay [11], in [12] and in [13] was “inactive” in each case. For the same molecule, the Potency result in [14], in [15], in assay [16], in assay [17], in assay [18] and in assay [19] was “inactive” in each case. Moreover, the activity change, negative = inhibition in [1] (at 57.5 µM (top of the series)) was 6.29% (inactive). The max response in assay [1] (setting [21]) came out at 17.3%; in assay [1] (setting [22]), 26.8%. For the same molecule, the activity, negative = inhibition in assay [3] (at 28.7 µM (top of the series), parasite line A) was 11.9% (inactive); in [3] (at 28.7 µM (top of the series), parasite line B) it was -2.03% (inactive).
